This is part of a sample that, as a whole, favours compounds with a hit. Of some 79,000 tested, about 15% had one in any assay. A number with no mark means an inactive call. Active and inactive are the calls of the source. No stated cut-off is given here; in the data, active means growth inhibition above about 70%; inactive means the rest.
Legend:
[1] = NCI Yeast Anticancer Drug Screen. Data for the rad50 strain (AID 155);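 further: 0% = growth of vehicle-only cultures of the same strain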; conditions: S. cerevisiae rad50 strain growth inhibition, active compounds read high
Summary of the method: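 DNA repair mutant yeast, compound exposure, growth read-out; inhibition is taken relative to vehicle.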

[2] = NCI Yeast Anticancer Drug Screen. Data for the mec2-1 strain (AID 157); conditions: S. cerevisiae mec2-1 strain, active compounds read high
Summary of the method: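 Each compound was tested on mec2-1 yeast, a strain altered in DNA damage repair or cell cycle control. Growth inhibition is reported relative to vehicle.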

[3] = NCI Yeast Anticancer Drug Screen. Data for the sgs1 mgt1 strain (AID 161);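 further: 0% = growth of cultures given vehicle only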; conditions: S. cerevisiae sgs1 mgt1 strain, active compounds read high
Summary of the method: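 Mutant yeast exposed to compound; growth scored against vehicle-only wells.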

[4] = NCI Yeast Anticancer Drug Screen. Data for the cln2 rad14 strain (AID 165);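 further: 0% = growth equal to vehicle treated cultures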; conditions: S. cerevisiae cln2 rad14 strain, active compounds read high
Summary of the method: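 Test compounds were added to cln2 rad14 yeast cultures; inhibition of growth was then determined by comparison with vehicle treatment.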

[5] = NCI Yeast Anticancer Drug Screen. Data for the bub3 strain (AID 167); conditions: S. cerevisiae bub3 mutant strain, active compounds read high
Summary of the method: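 In this screen, a yeast mutant lacking normal mitotic checkpoint function is challenged with compound. Relative growth versus vehicle gives the inhibition value.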

[6] = NCI Yeast Anticancer Drug Screen. Data for the mlh1 rad18 strain (AID 175); conditions: S. cerevisiae mlh1 rad18 strain growth inhibition, active compounds read high
Summary of the method: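 Inhibition values reflect reduced growth of mutant yeast versus vehicle-treated controls following compound exposure; the mutations affect DNA damage repair.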

[7] = at 5.0 µM (retest, dose inferred, filed as 0.5)
[8] = at 50.0 µM (retest, dose inferred, filed as 5.0)

| SMILES | growth inhibition [1, 7] | growth inhibition [1, 8] | growth inhibition ([1]; at 50.0 µM) | growth inhibition [2, 7] | growth inhibition [2, 8] | growth inhibition ([2]; at 50.0 µM) | growth inhibition [3, 7] | growth inhibition [3, 8] | growth inhibition ([3]; at 50.0 µM) | growth inhibition [4, 7] | growth inhibition [4, 8] | growth inhibition ([4]; at 50.0 µM) | growth inhibition [5, 7] | growth inhibition [5, 8] | growth inhibition ([5]; at 50.0 µM) | growth inhibition [6, 7] | growth inhibition [6, 8] | growth inhibition ([6]; at 50.0 µM) |
| --- | --- | --- | --- | --- | --- | --- | --- | --- | --- | --- | --- | --- | --- | --- | --- | --- | --- | --- |
| O=C(CCl)N1CCN(C(c2ccccc2)c2ccccc2)CC1 | 6% | 96% (active) | 95% (active) | 12% | 95% (active) | 85.8% (active) | 9% | 97% (active) | 97.8% (active) | 12% | 91% (active) | 81.2% (active) | 13% | 97% (active) | 95.5% (active) | 15% | 97% (active) | 97.5% (active) |
| CC1(CCC(=O)O)c2ccc3ccccc3c2Oc2c1ccc1ccccc21 | 79% (active) | 94% (active) | 93.8% (active) | 92% (active) | 94% (active) | 96.2% (active) | 81% (active) | 94% (active) | 96% (active) | 77% (active) | 95% (active) | 94.9% (active) | 51% | 92% (active) | 95.9% (active) | 84% (active) | 92% (active) | 94.8% (active) |
| CC(=O)OC12CCC3C4CC=C5CC(O)CCC5(C)C4C(=O)C3C1(C)N1CC(C)CC(O)C1C2C (stereo not given) | 7% | 40% | 74.5% (active) | 10% | 42% | 59.5% | 5% | 68% | 62.2% | 18% | 62% | 56.9% | 16% | 74% (active) | 64.2% | -23% | 59% | 47% |
| C/C=C/CSc1cc(NC(=S)c2ccsc2C)ccc1Cl | -6% | 83% (active) | 88.2% (active) | -1% | 82% (active) | 85.8% (active) | 43% | 88% (active) | 91.2% (active) | -19% | 80% (active) | 84.3% (active) | -2% | 88% (active) | 88.6% (active) | 6% | 89% (active) | 86.8% (active) |
| CCCCCCCCCC1OCC(C)O1 (stereo not given) | 3% | 30% | 53% | 3% | 30% | 44.6% | -2% | 38% | 73.2% (active) | 6% | 17% | 4% | 7% | 36% | 7.7% | 4% | 62% | 61.2% |
| CCOC(=O)c1sc2c(c1O)c(=O)n(-c1ccccc1)c(=S)n2-c1ccccc1 | 84% (active) | 98% (active) | 95.7% (active) | 90% (active) | 98% (active) | 95.8% (active) | 83% (active) | 98% (active) | 95.5% (active) | 86% (active) | 98% (active) | 85.3% (active) | 47% | 97% (active) | 95.2% (active) | 92% (active) | 98% (active) | 95% (active) |
| Fc1ccc2nncc(SCc3ccccc3)c2c1 | 1% | 97% (active) | 97.9% (active) | 10% | 99% (active) | 97.2% (active) | 11% | 98% (active) | 93.2% (active) | 3% | 95% (active) | 91.5% (active) | 2% | 97% (active) | 97% (active) | -2% | 98% (active) | 95.5% (active) |
| CCCCCCC/C=C\C(=O)O | 0% | 13% | 35.5% | 4% | 32% | 17.9% | 1% | 38% | 33.6% | 4% | 25% | 38.9% | 5% | 23% | 6.4% | 1% | 36% | 74.5% (active) |
| CC[C@H]1CN2CCc3cc(OC)c(OC)cc3[C@@H]2C[C@@H]1C[C@H]1NCCc2cc(OC)c(OC)cc21 | 0% | 12% | -7.4% | -10% | -2% | -4.65% | 1% | 3% | 4% | 1% | 17% | 7.5% | 3% | 0% | 2.55% | 1% | 3% | 8.25% |
| CCOP(=O)(CCC(=O)[C@@]1(O)CC[C@H]2[C@@H]3CCC4=CC(=O)CC[C@]4(C)[C@H]3CC[C@@]21C)OCC | 0% | 2% | 33.9% | 1% | 5% | 5.55% | 3% | 16% | 72.8% (active) | -1% | 2% | 59.4% | -2% | -3% | 29.8% | -4% | 7% | 39.1% |
